Data published in ChEMBL document CHEMBL3988442, “University of Dundee, Small-Polar-MMV Screening Library” (2021).
In all, about 53,000 compounds went through this assay and about 900 (1.7%) showed an effect of 50% or more. For the sample, strong results were picked, then their nearest neighbours and some compounds at random.

test system: Mycobacterium tuberculosis; assay: Cornell - Phenotypic assay to identify agents that inhibit growth of Mycobacterium tuberculosis; assay type: functional; design: scale not given: direction of the effect not stated beside the values; details: 10 mM as filed; unlikely as a test dose

SMILES | Percent Effect [%]
Cc1cc(=O)[nH]c(-n2nc(C3CC3)cc2N)n1 | 39.12
CCN(CC)C1CCN(C(=O)NCc2cccc(-n3ccnc3)c2)C1 (stereo not given) | 34.25
CCN1CCC2(CC1)CN(CCO)c1ccccc12 | -37.58
Cc1cccc(OC2CCN(C(=O)c3ccc4c(c3)OCO4)CC2)n1 | 37.52
Cc1ccc(S(=O)(=O)N(C)CC(N)=O)c(Cl)c1 | 18.08
COc1cc(CNc2ccc(Cl)cc2)ccc1OCC(=O)O | -3.069
CCc1csc(C2CCCN(C(=O)c3ccc(=O)n(CC)n3)C2)n1 (stereo not given) | -10.64
Cc1csc(C(Cc2ccsc2)NC(=O)c2cc(=O)n(C)c(=O)n2C)n1 (stereo not given) | -13.69
Clc1ccc(OCCNC2(c3ccc(Br)cc3)CCOCC2)cc1 | 68.56
COc1ccc(N2CCC(N3C[C@H](NC(C)=O)[C@@H](C(C)C)C3)CC2)cc1 | 33.6
Cc1csc(CNC(=O)NCC(O)c2ccccc2)n1 (stereo not given) | -28.19
O=C(NCC1CCOC1)c1csc(-c2ccc(F)cc2)n1 (stereo not given) | -10.74
COCCS(=O)(=O)c1ncc(CN(C)CC(C)C)n1Cc1ccccc1 | -3.776
COc1ccc(C(=O)N2CCOc3ccncc32)cc1 | 9.514
N[C@@H](Cc1ccccc1)c1nnc(S(=O)(=O)Cc2ccccc2)o1 | -19.29
Cc1cc(C)cc(C(=O)N2CCN(C(=O)N(C)C)CC2(C)C)c1 | 26.69
Cc1nc(CN2CCCC23CCN(c2nc4ccccc4s2)CC3)co1 | 53.88
Cc1ncncc1C(=O)N1CCOC(C(=O)NC2CCCC2)C1 (stereo not given) | -44.04
COc1ccc(-c2nc(CN3CC(n4cc(C)cn4)C3)no2)cc1 | 55
Cc1cnn(CC2CCCN2CC(=O)Nc2cc(C(C)(C)C)no2)c1 (stereo not given) | 16.98
Cc1nc(C)n(CC2CCCCN2CC(=O)NCc2ccccn2)n1 (stereo not given) | 18.51
Cc1cc(NCc2cccc(C#N)c2)ccc1C(=O)N(C)C | 22.32
c1cc(-c2cscn2)cc(N2CCC(NCCc3cccs3)CC2)c1 | 60.71
Cn1cc(CN2CCC(c3ccncc3)CC2)cn1 | 9.056
CCN(C)C(=O)c1cc(-c2cn(C(C)C)cn2)n2ccccc12 | -58.24

SMILES | Percent Effect [%]
Cc1ccc2c(c1)[C@@H](CC(=O)N(C)C)CCO2 | 3.607
Cc1cc(C(=O)N(CC(F)(F)F)C2CCOCC2)c(C)o1 | 51.1
CC1(c2ccccc2)CCCN(Cc2cncn2C2CCCC2)C1 (stereo not given) | 105.1
COc1cccc(OC2CN(C(=O)c3ccnc(OC)c3)C2)c1 | 17.3
O=C(c1cccc2[nH]ncc12)N1CCCC1c1noc(C2CC2)n1 (stereo not given) | 0.6634
CC(C)c1nc(C2CCCN2CCCc2nc3ccccc3o2)no1 (stereo not given) | 73.44
COc1ccc(Oc2ccc(C(F)(F)F)cn2)cc1CN1CCCC1 | 50.99
CCNc1ncc(C(=O)NCc2cccc(OC(F)(F)F)c2)cn1 | 27.01
O=C(Nc1cnn(-c2ccccc2Cl)c1)N[C@@H]1C=C[C@H](CO)C1 | 52.75
CCC(CO)NC(=O)Nc1ccc(OCC(F)(F)F)c(C)c1 (stereo not given) | -5.78
N#Cc1cn[nH]c1NCc1cc(Br)ccc1O | -2.668
CC(=O)Nc1cc(-c2cccc(F)c2F)n[nH]1 | 22.81
C/N=C1/c2cc3cc(OC)ccc3n2CCN1Cc1ccccc1.Cl | 57.78
COc1cccc(N2CCN(Cc3cccc(CCN)c3)CC2=O)c1 | 56.89
CN(CCCc1cnn(C)c1)Cc1cc2n(n1)CCCNC2 | 18.02
CCOc1cccc(COC(=O)c2cc(C)on2)n1 | 56.01
Cc1cc(F)ccc1N1CCC(N2C[C@@H](C)[C@@](C)(O)C2)CC1 | 57.75
Cc1cc(C)n(CCNCc2cc(-c3ccc(Cl)cc3)c[nH]c2=O)n1 | -2.359
Cc1ccc(-c2cc(N)c(=O)n(CC(=O)NC3CCCC3)n2)s1 | -35.82
COc1ccc(S(=O)(=O)Nc2cnc(N(C)C)nc2)cc1 | -14.34
Cc1nc(CN2C(=O)COC3(CCN(CC4CC4)CC3)C2C)cs1.O=C(O)C(F)(F)F (stereo not given) | 6.692
Cc1cc(C)n(CC2CCCN2CCCc2nc3ccccc3o2)n1 (stereo not given) | 14.18
CS(=O)(=O)N1CC(c2ccnc(Nc3ccccn3)n2)C1 | 3.174
CC(Cn1cccn1)NCc1csc(-c2ccc(F)cc2)n1 (stereo not given) | 35.16
COCc1nc(CNc2cc(C)nc(N3CCCCC3)n2)no1 | -11.46

SMILES | Percent Effect [%]
Cc1cccc2c1C(=O)NC1(CCOCC1)N2 | 17.55
COCCCN(C)c1nc(-c2ccncc2)nc2c1CCN(C(C)=O)C2 | -26.88
Cc1nccn1CCCn1cncc1-c1ccc2c(c1)CC(C)N2C.Cl (stereo not given) | 20.63
Clc1ccc(Cc2nc(CNCCn3cccn3)cs2)cc1 | 60.1
COc1ccc(CN2CCN(c3ncc(Cl)cn3)CC2)cc1 | 15.9
CN1C(=O)[C@H]2CC[C@@H]1CN(c1ncnc3ccsc13)C2 | 26.9
CCn1ccc(CNC(=O)c2cc(OC)cc(OC)c2)n1 | 3.102
CCOCc1cccc(NC(=O)C2COCCO2)c1 (stereo not given) | -0.8336
CN(C)c1ncc(C2Nc3cc(Cl)ccc3C3=NCCCN32)cn1.Cl (stereo not given) | 8.449
Cc1ccc(CNC(C)(C)c2noc(C(C)(C)C)n2)o1 | -0.4607
CNc1ncc(-c2csc(NC(=O)C[C@H]3COCCN3)n2)cn1.Cl | -17.99
COc1ccc2nnc(C(=O)NC3CCCC3)nc2c1 | 60.2
CN(c1ncccc1CNC(=O)c1cscn1)C1CCCCC1 | 20.11
CCC(C(=O)Nc1ccc2nc(C)oc2c1)N1CCCC1=O (stereo not given) | -18.53
O=C(O)C(F)(F)F.c1cnc(N2CCC3(COCc4cnc(-c5cccnc5)nc43)C2)nc1 (stereo not given) | -17.47
Cc1nc2ccc(C(=O)N3C[C@@H](O)[C@H](N4CCCC4)C3)cc2[nH]1 | 1.956
O=S(=O)(c1ccccc1)N1CCC2(CCCN2Cc2cccc(F)c2)C1 (stereo not given) | 5.302
Cc1c(-c2cc(C(F)(F)F)nc(N3CCC(N)CC3)n2)cnn1C | 2.397
COc1ccc(-n2cc(CCO)cn2)cc1C(N)=O | -5.342
COC(=O)c1sccc1S(=O)(=O)N1CCC(Oc2cnccn2)CC1 | 11.89
N#Cc1ncn(CC(=O)Nc2cc(Cl)ccc2F)n1 | 104.7
Cc1cc(C)nc(C2CCN(C(=O)c3cncnc3C)C2)n1 (stereo not given) | -38.99
O=C1CCC2(CCN(Cc3ccsc3)CC2)N1Cc1ccccc1 | 26.5
COC1COC2(CCN(Cc3ccc4ccccc4n3)CC2)C1.O=C(O)C(F)(F)F.O=C(O)C(F)(F)F (stereo not given) | 14.78
Cc1ccc(Oc2cc(CN)ccn2)cc1C.Cl | -26.7

SMILES | Percent Effect [%]
CN(C)c1ncc(NS(=O)(=O)c2ccc(OC(F)(F)F)cc2)cn1 | 23.91
CCc1cnc(N2C[C@H]3C[C@H](C(=O)N4CCOCC4)[C@@H](C2)O3)nc1.O=C(O)C(F)(F)F | 10.32
COCCC(=O)N1Cc2nc3c(C)c(-c4cccs4)nn3c(O)c2C1 | 39.74
COCC1N(C(=O)Nc2ccccc2)[C@H]2CC[C@]1(O)CC2 (stereo not given in full) | -35.59
Oc1ccc(Cl)cc1CNCc1ccccc1C(F)(F)F | 6.779
CNc1nc(C(=O)NCc2cccnc2N(C)C)cs1 | 28.41
Cc1nc[nH]c1CN1CCCC12CCN(c1nc3ccccc3s1)CC2 | -4.142
Cc1ccc(OCC(=O)NS(=O)(=O)Cc2ccccc2)cc1 | 7.336
NC(=O)C1CN(C(=O)Nc2cc(Cl)cc(Cl)c2)CCO1 (stereo not given) | 103.4
O=C(CCn1nc(C(F)(F)F)c(Cl)c1C1CC1)NN1CCOCC1 | 6.641
CCN(CC)CCn1c(=O)oc2ccccc21.Cl | 61.39
c1csc(N2CCCN(c3ncnc4sccc34)CC2)n1 | 9.712
Cc1cc(C)n(CC2CN(CC(=O)NC3(C#N)CCCC3)CCO2)n1 (stereo not given) | -4.222
CO[C@H]1C[C@@H]2CN(C(=O)c3ccc(C)s3)C[C@@H]2C1 | 41.56
COCCN1C(=O)CC(N2CCN(c3ccc(F)cc3)CC2)C1=O (stereo not given) | 4.981
Fc1ccccc1CN1CCCN(c2ncnc3[nH]ccc23)CC1 | 14.79
CCN1CCN(S(=O)(=O)c2c[nH]c(C(C)C)n2)c2ccccc21 | 19.57
CNC(=O)C1(C)CN(c2nnc(C)c3ccccc23)CCO1 (stereo not given) | 14
c1cnc2[nH]c(C3CCCC3)c(CN3CCCCC3)c2c1 | 34.75
CC1Cc2ccccc2N1Cc1occc1C(=O)NCC(=O)N(C)C (stereo not given) | 0.4209
COCC(=O)N1CCCC(C(=O)N(C)CCn2ccnc2C)C1 (stereo not given) | -64.71
Cn1ncc2c1NC(=O)CC2c1ccccc1Cl (stereo not given) | -9.252
N#CC1COCCN1C(=O)c1ccc2[nH]ccc2c1 (stereo not given) | 10.98
CCN(CC1CCCO1)C(=O)Nc1ccc(OC)c(C)c1 (stereo not given) | 29.95
NC(=O)c1ccc(NC(=O)Cn2cc(I)cn2)cc1 | 12.21
